Test results from PubChem BioAssay (NCATS).
Results filed as inconclusive are left out. Calls of active or inactive are those of the source. The call rests on the fitted dose curve; in most records, active means well fitted curve in the direction sought with a large enough effect; inconclusive means small, poorly fitted or top-dose-only effect, or another doubt; inactive means no such curve, though single readings can be large; an effect the other way counts as inactive or inconclusive.

Tests used:
[1] = NS1 protein of Zika virus - qHTS assay to identify small molecule inhibitors in human HEK 293 cells (AID 1347053);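 further: series mostly up to about 46 µM; plate controls were infected untreated cells for no effect and uninfected cells for full effect; nearly all actives have a fitted effect of over 55% in size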
Outline: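 HEK 293; 20 h pre-culture, 37 C/5% CO2; cpd 1 h pre-infection; ZIKV MR766, MOI = 0.5, 24 h, 37 C; TR-FRET NS1 readout (two anti-NS1 Abs); norm. to no-virus vs infected.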

[2] = qHTS of pediatric cancer cell lines to identify multiple opportunities for drug repurposing: Primary screen for TC32 cells (AID 1347089); further: on the % scale 0 is the no-effect control and ±100 the full control effect; nearly all actives have a fitted effect of over 60% in size
Outline: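 TC32 cells, 500-1,000/well in growth medium, compound-treated 48 h at 37 °C; viability from CellTiter-Glo luminescence. Primary screen: MIPE 11-point (0.78 nM–46 µM final), NPC 8-point (0.59 nM–46 µM final); confirmatory at 11-point dilutions.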

[3] = qHTS of pediatric cancer cell lines to identify multiple opportunities for drug repurposing: Primary screen for DAOY cells (AID 1347090);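 further: series mostly up to about 46 µM; plate controls were DMSO for no effect and bortezomib for full effect; nearly all actives have a fitted effect of over 55% in size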
Outline: (§1)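 Eight- or eleven-point concentration series, 48 h treatment at 37 degrees C in growth media; readout CellTiter-Glo luminescence. Potency and efficacy were taken from the concentration-response curves.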

[4] = qHTS of pediatric cancer cell lines to identify multiple opportunities for drug repurposing: Primary screen for SJ-GBM2 cells (AID 1347091);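 further: plate controls were DMSO neutral control for no effect and bortezomib for full effect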
Outline: as §1

[5] = qHTS of pediatric cancer cell lines to identify multiple opportunities for drug repurposing: Primary screen for A673 cells (AID 1347092); further: on the % scale 0 is the no-effect control and ±100 the full control effect; nearly all actives have a fitted effect of over 45% in size
Outline: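 A673 cells (500-1,000 cells/well) were treated 48 hours at 37 degrees C with compounds at 11-point (0.78 nM to 46 µM) or 8-point (0.59 nM to 46 µM) dilutions. Viability read by CellTiter-Glo luminescence; concentration-response curves fitted.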

[6] = qHTS of pediatric cancer cell lines to identify multiple opportunities for drug repurposing: Primary screen for SK-N-MC cells (AID 1347093);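 further: series mostly up to about 46 µM; plate controls were DMSO neutral control for no effect and bortezomib for full effect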
Outline: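 Metabolically active cells were quantified by ATP-dependent luminescence (CellTiter-Glo, 15 min at room temperature) following 48 h treatment. Cells had been plated at 500-1,000 per well and settled for 5 h beforehand.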

[7] = qHTS of pediatric cancer cell lines to identify multiple opportunities for drug repurposing: Primary screen for BT-37 cells (AID 1347094);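 further: series mostly up to about 57 µM; plate controls were DMSO for no effect and bortezomib for full effect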
Outline: (§2)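 Phenotypic viability qHTS, 48 h compound exposure, CellTiter-Glo luminescence read-out; multi-concentration dosing so that potency and efficacy derive directly from the primary screen's curves.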

[8] = qHTS of pediatric cancer cell lines to identify multiple opportunities for drug repurposing: Primary screen for NB-EBc1 cells (AID 1347095);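 further: plate controls were DMSO neutral control for no effect and bortezomib for full effect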
Outline: as §2

[9] = qHTS of pediatric cancer cell lines to identify multiple opportunities for drug repurposing: Primary screen for U-2 OS cells (AID 1347096);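 further: plate controls were DMSO wells for no effect and bortezomib positive control wells for full effect; nearly all actives have a fitted effect of over 50% in size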
Outline: (§3)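 Cells (500-1,000/well) in growth media were settled 5 h at 37 degrees C, then given compounds for 48 h. Viability was read as CellTiter-Glo luminescence. Primary runs used MIPE at 11 points (0.78 nM-46 µM) and NPC at 8 points (0.59 nM-46 µM); follow-ups used 11 points.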

[10] = qHTS of pediatric cancer cell lines to identify multiple opportunities for drug repurposing: Primary screen for Saos-2 cells (AID 1347097); further: on the % scale 0 is the no-effect control and ±100 the full control effect; nearly all actives have a fitted effect of over 40% in size
Outline: as §2

[11] = qHTS of pediatric cancer cell lines to identify multiple opportunities for drug repurposing: Primary screen for SK-N-SH cells (AID 1347098);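 further: DMSO served as neutral control and bortezomib at 2.3 µM as positive control; on the % scale 0 is the no-effect control and ±100 the full control effect; nearly all actives have a fitted effect of over 65% in size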
Outline: (§4)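 Cells (500-1,000/well) rested 5 h, then received compounds for 48 h; metabolically active cells were measured by CellTiter-Glo luminescence. Final concentrations spanned up to 46 µM (MIPE, 11-point) or 0.59 nM-46 µM (NPC, 8-point) in primary screens, 11-point in follow-ups.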

[12] = qHTS of pediatric cancer cell lines to identify multiple opportunities for drug repurposing: Primary screen for LAN-5 cells (AID 1347100);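 further: plate controls were DMSO neutral control for no effect and bortezomib positive control for full effect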
Outline: as §3

[13] = qHTS of pediatric cancer cell lines to identify multiple opportunities for drug repurposing: Primary screen for BT-12 cells (AID 1347101);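 further: plate controls were DMSO for no effect and bortezomib positive control for full effect; nearly all actives have a fitted effect of over 25% in size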
Outline: as §4

[14] = qHTS of pediatric cancer cell lines to identify multiple opportunities for drug repurposing: Primary screen for Rh18 cells (AID 1347102); further: on the % scale 0 is the no-effect control and ±100 the full control effect; nearly all actives have a fitted effect of over 65% in size
Outline: as §3

[15] = qHTS of pediatric cancer cell lines to identify multiple opportunities for drug repurposing: Primary screen for OHS-50 cells (AID 1347103);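 further: plate controls were DMSO neutral control for no effect and bortezomib positive control for full effect; nearly all actives have a fitted effect of over 40% in size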
Outline: as §4

[16] = qHTS of pediatric cancer cell lines to identify multiple opportunities for drug repurposing: Primary screen for RD cells (AID 1347104);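 further: plate controls were DMSO for no effect and bortezomib for full effect; nearly all actives have a fitted effect of over 55% in size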
Outline: as §2

[17] = qHTS of pediatric cancer cell lines to identify multiple opportunities for drug repurposing: Primary screen for MG 63 (6-TG R) cells (AID 1347105); further: on the % scale 0 is the no-effect control and ±100 the full control effect; nearly all actives have a fitted effect of over 50% in size
Outline: as §2

[18] = qHTS of pediatric cancer cell lines to identify multiple opportunities for drug repurposing: Primary screen for control Hh wild type fibroblast cells (AID 1347106);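 further: series mostly up to about 46 µM; on the % scale 0 is the no-effect control and ±100 the full control effect; a drop in luminescence marks cytotoxicity and a rise apparent proliferation; nearly all actives have a fitted effect of over 55% in size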
Outline: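 Viability after 48 h compound treatment at 37C, 500-1,000 cells/well, read as ATP luminescence with CellTiter-Glo. Primary screens used 11-point (MIPE, 0.78 nM-46 µM) or 8-point (NPC, 0.59 nM-46 µM) final concentrations; follow-up screens used 11-point dilutions.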

[19] = qHTS of pediatric cancer cell lines to identify multiple opportunities for drug repurposing: Primary screen for Rh30 cells (AID 1347107); further: series mostly up to about 46 µM; on the % scale 0 is the no-effect control and ±100 the full control effect; nearly all actives have a fitted effect of over 75% in size
Outline: as §3

[20] = qHTS of pediatric cancer cell lines to identify multiple opportunities for drug repurposing: Primary screen for NB1643 cells (AID 1347099);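 further: plate controls were DMSO neutral control for no effect and bortezomib positive control for full effect; nearly all actives have a fitted effect of over 50% in size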
Outline: as §2

C=CCNC(N)=S
inactive: outcome [1] | outcome [2] | outcome [3] | outcome [4] | outcome [5] | Potency [6] | outcome [7] | outcome [8] | outcome [9] | outcome [10] | outcome [11] | outcome [12] | outcome [13] | outcome [14] | outcome [15] | outcome [16] | outcome [17] | outcome [18] | outcome [19]

CC[C@]12CCCN3CCc4c(n(c5ccccc45)[C@@](O)(C(=O)OC)C1)[C@@H]32
inactive: outcome [1] | outcome [2] | outcome [3] | outcome [4] | outcome [5] | Potency [6] | outcome [7] | outcome [9] | outcome [10] | outcome [11] | Potency [20] | outcome [12] | outcome [13] | outcome [14] | outcome [15] | outcome [16] | outcome [18] | outcome [19]

Cc1ccc(S(=O)(=O)NC(=O)NC2CCCCC2)cc1
inactive: outcome [1] | outcome [2] | outcome [3] | outcome [4] | outcome [5] | Potency [6] | outcome [7] | outcome [8] | outcome [10] | outcome [11] | Potency [20] | outcome [12] | outcome [13] | outcome [14] | outcome [16] | outcome [17] | outcome [19]

NS(=O)(=O)c1cc2c(cc1C(F)(F)F)NCNS2(=O)=O
inactive: outcome [1] | outcome [2] | outcome [3] | outcome [4] | outcome [5] | Potency [6] | outcome [7] | outcome [9] | outcome [10] | outcome [11] | Potency [20] | outcome [12] | outcome [13] | outcome [14] | outcome [15] | outcome [16] | outcome [17] | outcome [18] | outcome [19]

CC(=O)Oc1cccc(C)c1
inactive: outcome [1] | outcome [2] | outcome [3] | outcome [4] | outcome [5] | Potency [6] | outcome [7] | outcome [8] | outcome [11] | Potency [20] | outcome [12] | outcome [13] | outcome [14] | outcome [15] | outcome [16] | outcome [18] | outcome [19]

COC(=O)c1ccccc1C(=O)c1ccc(OCCN2CCCCC2)cc1
inactive: outcome [1] | outcome [2] | outcome [3] | outcome [4] | outcome [5] | Potency [6] | outcome [7] | outcome [9] | outcome [11] | Potency [20] | outcome [12] | outcome [13] | outcome [14] | outcome [15] | outcome [16] | outcome [17] | outcome [19]

C[C@@H]1CCC[C@H](C)N1
inactive: outcome [1] | outcome [2] | outcome [3] | outcome [4] | outcome [5] | Potency [6] | outcome [7] | outcome [8] | outcome [10] | outcome [11] | Potency [20] | outcome [12] | outcome [13] | outcome [14] | outcome [15] | outcome [16] | outcome [17] | outcome [18] | outcome [19]

CC(=O)N[C@@H](Cc1ccc(O)cc1)C(=O)O
inactive: outcome [1] | outcome [2] | outcome [3] | outcome [4] | outcome [5] | Potency [6] | outcome [7] | outcome [8] | outcome [11] | Potency [20] | outcome [12] | outcome [13] | outcome [14] | outcome [15] | outcome [16] | outcome [17] | outcome [18] | outcome [19]

CCS(=O)(=O)CCn1c([N+](=O)[O-])cnc1C
inactive: outcome [1] | outcome [2] | outcome [3] | outcome [4] | outcome [5] | Potency [6] | outcome [7] | outcome [9] | outcome [10] | outcome [11] | Potency [20] | outcome [12] | outcome [13] | outcome [14] | outcome [15] | outcome [16] | outcome [17] | outcome [18] | outcome [19]

N[C@@H](Cc1ccc(O)cc1)C(=O)O
inactive: activity change, negative = inhibition [1] 1.13% [at 9.2 µM] | activity change, negative = cytotoxic [2] 18.1% [at 9.17 µM] | activity change, negative = cytotoxic [3] 6.24% [at 9.22 µM] | activity change, negative = cytotoxic [4] 12% [at 9.22 µM] | activity change, negative = cytotoxic [5] 2.23% [at 9.22 µM] | activity change, negative = cytotoxic [6] 11% [at 9.22 µM] | activity change, negative = cytotoxic [7] 20.6% [at 11.5 µM] | activity change, negative = cytotoxic [9] 16.3% [at 9.22 µM] | activity change, negative = cytotoxic [10] 14.8% [at 9.22 µM] | activity change, negative = cytotoxic [11] 5.3% [at 11.4 µM] | activity change, negative = cytotoxic [20] 17.5% [at 9.22 µM] | activity change, negative = cytotoxic [12] 6.26% [at 9.22 µM] | activity change, negative = cytotoxic [13] 11.7% [at 11.5 µM] | activity change, negative = cytotoxic [14] 18.9% [at 9.22 µM] | activity change, negative = cytotoxic [15] 9.85% [at 11.5 µM] | activity change, negative = cytotoxic [16] 14.4% [at 9.22 µM] | activity change, negative = cytotoxic [18] 11.3% [at 9.22 µM] | activity change, negative = cytotoxic [19] 21.6% [at 9.22 µM]

CC(C)=CCC[C@@](C)(O)[C@H]1CC=C(C)CC1
inactive: outcome [1] | outcome [2] | outcome [3] | outcome [4] | outcome [5] | Potency [6] | outcome [7] | outcome [10] | outcome [11] | Potency [20] | outcome [12] | outcome [13] | outcome [14] | outcome [15] | outcome [16] | outcome [17] | outcome [18] | outcome [19]

O=C(OOC(=O)c1ccccc1)c1ccccc1
inactive: outcome [1] | outcome [2] | outcome [3] | outcome [4] | outcome [5] | Potency [6] | outcome [7] | outcome [8] | outcome [10] | outcome [11] | Potency [20] | outcome [12] | outcome [13] | outcome [14] | outcome [16] | outcome [17] | outcome [18] | outcome [19]

CC(N)CCCC(C)(C)O (configuration not stated)
inactive: outcome [1] | outcome [2] | outcome [3] | outcome [4] | outcome [5] | Potency [6] | outcome [7] | outcome [9] | outcome [10] | outcome [11] | outcome [12] | outcome [13] | outcome [14] | outcome [16] | outcome [17] | outcome [18] | outcome [19]

CCOc1ccccc1O[C@H](c1ccccc1)[C@H]1CNCCO1
inactive: outcome [1] | outcome [2] | outcome [3] | outcome [4] | outcome [5] | Potency [6] | outcome [7] | outcome [8] | outcome [10] | Potency [20] | outcome [12] | outcome [13] | outcome [14] | outcome [16] | outcome [17] | outcome [18] | outcome [19]

CCOC(=O)[C@H](CCc1ccccc1)N[C@@H](C)C(=O)N1Cc2cc(OC)c(OC)cc2C[C@H]1C(=O)O
inactive: outcome [1] | outcome [2] | outcome [3] | outcome [4] | outcome [5] | Potency [6] | outcome [7] | outcome [8] | outcome [10] | outcome [11] | outcome [12] | outcome [13] | outcome [14] | outcome [16] | outcome [17] | outcome [19]
